From PubChem
ELG1 DNA repair: qHTS screen for small molecules that inhibit ELG1-dependent DNA repair in human embryonic kidney (HEK293T) cells expressing luciferase-tagged ELG1; HEK293T ELG1-luciferase reporter, luminescence, 16 h; DNA damage induced by 5-fluorouridine; Potency, µM (doses to about 46.1 µM), hits mostly inhibitors; 330,000 compounds, 2.3% hits; AID 504467, 2011; note: nearly all actives have a fitted effect of over 55% in size
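HEK293T cells expressing luciferase-tagged ELG1 (2,000/well) received 5-Fluorouridine plus compound or DMSO for 16 hr at 37 °C. Luciferase was read by ONE-Glo luminescence after 30 min at room temperature.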
A549 tox: Nrf2 qHTS screen for inhibitors: counterscreen for cytotoxicity. A549 ARE-Fluc cells, CellTiter-Fluor viability, 18-24 h. Potency, µM (highest dose often 46 µM), usual class: inhibitors. 390,000 compounds, 0.16% hits. AID 504648, 2011
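A549 ARE-Fluc cells in 5% FBS OPTI-MEM, 5000 cells/well, rested 2 h then exposed to compounds in concentration-response for 18-24 h at 37 °C. Viability by CellTiter-Fluor fluorescence (Ex 405/Em 525) after 30 min; luciferase luminescence (BugLite, 15 min, RT) read afterwards.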
Nrf2 block: Nrf2 qHTS screen for inhibitors. A549 ARE-Fluc reporter, luciferase luminescence, 18-24 h. Potency, µM (top dose mostly 46 µM), actives largely listed as inhibitors. AID 504444, 2011. 360,000 compounds, 2.1% hits; note: nearly all actives have a fitted effect of over 60% in size
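Quantitative HTS in A549 cells stably bearing an antioxidant response element-firefly luciferase construct. Inhibition of Nrf2-driven transcription was scored by luminescence after 18-24 h of compound exposure at 37 °C.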
mIDH1 inhibitor: qHTS for Inhibitors of mutant isocitrate dehydrogenase 1 (IDH1): qHTS | Isocitrate dehydrogenase [NADP] cytoplasmic (Homo sapiens), O75874 | IDH1-R132H enzyme, NADPH consumption, diaphorase/resazurin fluorescence | Potency, µM (titrated, usually from 76.6 µM), usual class: inhibitors | 390,000 compounds, 0.093% hits | AID 602179, 2012; note: nearly all actives have a fitted effect of over 65% in size
Target sequence (O75874 whole entry R132H, stated change not applied): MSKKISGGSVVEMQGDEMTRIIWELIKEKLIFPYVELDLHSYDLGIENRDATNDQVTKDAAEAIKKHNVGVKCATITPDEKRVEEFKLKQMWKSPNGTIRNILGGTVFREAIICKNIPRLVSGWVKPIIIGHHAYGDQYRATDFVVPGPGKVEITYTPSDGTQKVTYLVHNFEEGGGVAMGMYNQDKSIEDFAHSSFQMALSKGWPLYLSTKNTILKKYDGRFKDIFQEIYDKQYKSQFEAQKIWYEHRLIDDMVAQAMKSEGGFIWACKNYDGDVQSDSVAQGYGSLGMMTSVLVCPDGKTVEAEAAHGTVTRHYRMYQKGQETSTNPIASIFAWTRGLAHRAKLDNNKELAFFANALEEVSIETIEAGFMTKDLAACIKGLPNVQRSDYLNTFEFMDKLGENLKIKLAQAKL
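IDH1-R132H (0.5 ug/mL) preincubated 30 min with compound, then NADPH (0.016 mM) and alpha-KG (2 mM) added; 80 min at RT, pH 7.5. Remaining NADPH coupled via diaphorase/resazurin to fluorescence (540/590 nm); concentration-response curves normalized to no-enzyme control.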
Nrf2 ARE act: qHTS of Nrf2 Activators. 410,000 compounds, 0.31% hits. AREc32 ARE-luciferase reporter (MCF7-derived line), luminescence, 24 h. Potency, µM (series often up to 46.1 µM), actives largely listed as activators. AID 624171, 2012; note: nearly all actives have a fitted effect of over 65% in size
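Steps: seed AREc32_Fluc cells (1000/well, 5% FBS OPTI-MEM); incubate overnight at 37 deg C; add 23 nL compound; incubate 24 hr; add Steady-Glo; hold 30 min RT; read luminescence.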
Hits are given with their value; . = inactive; ? = inconclusive; / = no result shown; ! = a repeat was not active. Compounds with a hit are over-represented: about 3.8% of the library has one in this group of screens. Calls come from the whole dose curve; as a rule, active = well fitted curve in the direction sought with a large enough effect; inconclusive = small, poorly fitted or top-dose-only effect, or another doubt; inactive = no such curve, though single readings can be large; an effect the other way counts as inactive or inconclusive.

SMILES | ELG1 DNA repair | A549 tox | Nrf2 block | mIDH1 inhibitor | Nrf2 ARE act
CC1Cc2ccccc2N1C(=O)CN1CCC(n2nnc3cc(C(F)(F)F)ccc32)CC1 (stereo not given) | 21µM | ? | 16µM | . | .
O=C(Nc1cccc(C(=O)N2CCN(c3ccc(F)cc3)CC2)c1)c1nsc2ccccc12 | / | . | / | . | .
Clc1ccc(-c2ccccc2)nn1 | . | . | . | . | .
Cc1cccc(-n2cc(-c3ccccc3)c3c(NC(C)C)ncnc32)c1 | / | . | / | . | .
Cc1ccc(-c2csc(=S)n2CC(=O)OCC(=O)NCc2ccco2)cc1 | ? | . | 18µM | . | .
CCc1noc(C)c1C(=O)N1CCN(S(=O)(=O)c2c(C)c(C)cc(C)c2C)CC1 | . | . | . | . | .
CCc1nn(CC(=O)Nc2cccc(C(C)=O)c2)c(=O)c2cc3sccc3n12 | / | . | ? | . | .
CC(C)CC(O)C(=O)Nc1cc(C(F)(F)F)ccc1Cl (stereo not given) | / | . | . | / | /
CC12C=CC(=O)C=C1CCC1C2C(=O)CC2(C)C1CCC2(O)C(=O)CO (stereo not given) | / | . | 0.29µM | . | .
CCC1=Nc2cc(C(=O)NC3CCC(C)CC3)ccc2Sc2ccc(C)cc21 (stereo not given) | / | . | ? | . | .
COc1cccc2cc(-c3nc(-c4cccs4)cs3)c(=O)oc12 | ? | . | . | . | ?
Cc1ccc(CN(Cc2ccco2)C(=O)c2ccccc2Br)o1 | / | . | . | . | .
O=C(CSc1cn(CCNC(=O)c2cccc(C(F)(F)F)c2)c2ccccc12)Nc1ccc2c(c1)OCCO2 | / | ? | 16µM | . | .
N#Cc1ccc(OCc2nnc(SCC(=O)c3ccccc3)n2-c2ccccc2)cc1 | 15µM | . | . | . | .
COc1ccc(NC(=O)C(=O)c2cc(C)n(-c3ccc(C)cc3)c2C)cc1Cl | / | . | . | . | .
Cc1ccc(Oc2cc([N+](=O)[O-])cc3c2C(=O)Nc2ccccc2O3)cc1 | ? | . | 14.6µM | . | .
Cc1ccsc1C1C=C(c2cccc(Br)c2)Nc2ncnn21 (stereo not given) | . | . | . | . | 7.9µM
Cc1ccc(NC(=O)COC(=O)c2ccccc2-c2nc3ccccc3s2)c(C)c1 | ? | . | . | . | .
Cc1ccc(N2CCN(C(=O)CCS(=O)(=O)c3cc4c(cc3Cl)NC(=O)CO4)CC2)c(C)c1 | / | . | 25.9µM | . | .
Cc1ccc(/C=C2\SC(=S)N(CCC(=O)NNC(=O)c3ccccc3O)C2=O)cc1 | ? | . | ? | . | .
O=S1(=O)CC(N2CCSCC2)CN1Cc1cn(Cc2cccc(C(F)(F)F)c2)nn1 (stereo not given) | / | / | / | / | .
O=P(c1ccccc1)(c1ccccc1)c1cnc2ccccn12 | / | . | . | / | /
CCOP(=O)(OCC)C(C)(C)NC(=O)Nc1ccc(Cl)c(Cl)c1 | ? | . | 23.1µM | . | .
COc1cccc(CCNC(=O)C2CCCN(c3ncnc4c3nc3n4CCCCC3)C2)c1OC (stereo not given) | 7.3µM | . | . | . | .
O=C(c1ccc(Sc2cccc(Cl)c2)c([N+](=O)[O-])c1)N1CCN(c2ccccn2)CC1 | . | . | 16µM | . | .
SMILES | ELG1 DNA repair | A549 tox | Nrf2 block | mIDH1 inhibitor | Nrf2 ARE act
COc1ccc(-n2cnc3ccccc32)cc1 | 8.2µM | . | . | . | .
COc1cccc(NC(=O)Nc2cc(Cl)ccc2C)c1 | . | . | 18.4µM | . | .
COc1ccc(CNC(=O)c2nc(SCc3ccccc3F)ncc2Cl)cc1 | / | . | ? | . | .
Cc1ccc(O)c(NC(=O)CSc2n[nH]c(C)c2[N+](=O)[O-])c1 | ? | . | . | . | 11µM
Cc1ccc(OCC(=O)Nc2ccc(C)c(S(=O)(=O)N3CCCCCC3)c2)c([N+](=O)[O-])n1 | 16µM | . | . | . | .
O=C(C1CCN(S(=O)(=O)c2ccc(-n3cnnn3)cc2)CC1)N1CCCCC1 | . | . | 13µM | . | .
O=C(Nc1ccc(C(F)(F)F)cc1)C1CCCN1S(=O)(=O)c1cccc2cccnc12 (stereo not given) | 20.6µM | . | / | . | .
COc1ccnc(Oc2ccccc2)c1C(=O)N/C=N/OCc1ccc(F)cc1Cl | 18.4µM | . | ? | . | .
Cc1ccc(CNc2ncnc3ccc(-c4ccc5c(c4)OCO5)cc23)s1 | / | . | . | / | /
Cc1cccc(N(C)S(=O)(=O)c2nnc(NC(=O)c3ccco3)s2)c1 | . | . | . | . | .
O=C(Nc1ccncc1)Nc1cccc(C(F)(F)F)c1 | ? | . | ? | . | .
OCCN=c1cc(-c2ccccc2)oc2ccc(Cl)cc12 | ? | . | . | . | ?
O=C(Nc1ccc(F)cc1)c1nc(S(=O)(=O)Cc2ccccc2)ncc1Cl | ? | ? | ? | . | ?
Cc1ccc(NC(=O)C2=C(c3ccccc3)S(=O)(=O)CCS2(=O)=O)cc1 | ? | ? | 20.6µM | . | .
CC1(C)Cc2ccccc2C(/C(=N\Nc2cccc(Cl)c2)C(N)=O)=N1 | 16.4µM | . | ? | . | .
CC(=O)N1CCc2cc(CNS(=O)(=O)c3ccc(F)cc3)ccc21 | / | . | / | . | .
COC(=O)C1=C(C)N(Cc2ccccc2)C(=NCc2cccc(C(F)(F)F)c2)N[C@H]1c1cccc(C(F)(F)F)c1 | 18µM | . | ? | ? | .
Cc1cccc(N2CCN(C(=O)CCn3c(=O)[nH]c4ccccc4c3=O)CC2)c1C | 9.2µM | . | . | . | .
CCCN1Cc2cccc(C(=O)Nc3cccc(C(=O)OCC)c3)c2C1=O | / | . | . | / | .
CCCCC(=O)Nc1cccc(NC(=O)c2ccc(Br)cc2)c1 | . | . | . | . | .
CCN(CC)C(=O)Cn1c(=O)n(-c2ccc(C)c(C)c2)c(=O)c2c(C)c(C(=O)N(CC)CC)sc21 | / | . | / | . | .
COc1ccc(OC)c(-c2nnc3n2N=C(c2ccc(OC(F)F)c(OCC4CC4)c2)CS3)c1 | 12µM | . | ? | / | .
Cc1cc2c(s1)c1cnn(Cc3c(F)ccc(F)c3Cl)c(=O)c1n2C | / | . | . | / | /
c1ccc(N=Nc2cn[nH]c2-c2ccco2)cc1 | . | . | . | . | 10µM
COc1ccc(C(=O)N2CCN(c3ccc(NC(=O)Cc4ccccc4)cc3)CC2)cc1 | 9.2µM | . | . | . | .
Cc1cccc(Cn2c(=O)c3c(nc4n3CCN4Cc3ccco3)n(C)c2=O)c1 | 20.6µM | . | . | . | .
